Results published in PubChem BioAssay AID1745850 (National Center for Advancing Translational Sciences (NCATS), 2022).
The campaign covered roughly 2,100 compounds. About 260 (12%) were called active. Another 58% or so got no clear call; they are omitted. The call rests on the fitted dose curve; in most records, active means well fitted cell-killing curve with a large enough effect; inconclusive means small, poorly fitted or top-dose-only effect, or effect the other way; inactive means flat fitted curve, though single readings scatter. Some of the results follow. Entries that show only a call come without a potency.
Potency means the concentration at half of the fitted maximal effect.

Test: Viability Counterscreen for Confirmatory qHTS for Inhibitors of ATXN expression; further: nearly all actives have a fitted effect of over 50% in size
Conditions: HEK-293 ATXN2-luc cells viability, CellTiter-Fluor, 24 h
Procedure, shortened: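 Cells with an ATXN2-luciferase reporter were dosed in a dilution series for 24 h at 37 degrees C. Viability was read first with Gly-Phe-AFC at 25 uM final (fluorescence, ex 405/em 540), then SteadyGlo luminescence. Medium-only wells defined 100% inhibition.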
With `Cc1cc(OCc2nc(N)nc(N)c2-c2ccc(Cl)c(Cl)c2)ccc1[N+](=O)[O-]` the Potency was “inactive”.
With `CCn1cc(C(=O)NCc2cccc(F)c2)c(=O)c2cc(F)c(N3CCN(C(=O)c4ccco4)CC3)cc21` the Potency was 22.4 µM (active).
In the case of `Cc1cc(OCC(=O)NC(C)c2ccccc2)ccc1[N+](=O)[O-]` (stereo not drawn), the Potency is reported as “inactive”.
In the case of `Cn1c(CCc2nc3ccccc3[nH]2)nnc1SCC#N`, the Potency is reported as “inactive”.
In the case of `CCCCC(=O)NC(c1ccc(N(CC)CC)cc1)c1ccc2cccnc2c1O` (stereo not drawn), the Potency is reported as “inactive”.
For `COc1cccc2c1C(=N)c1c(O)c3c(c(O)c1C2=O)CC(O)(C(C)=O)CC3OC1CC(N)C(O)C(C)O1` (stereo not drawn), the Potency was 4.47 µM (active).
For `COc1cc(N)ccc1Nc1c2ccccc2nc2ccccc12`, the Potency was 31.6 µM (active).
For `Cc1nn(-c2ccccc2)c2nc(-c3cccs3)cc(C(=O)NN)c12`, the Potency was “inactive”.
With `COc1ccc(/C(N)=N/OC(=O)N2CCOCC2)cc1` the Potency was “inactive”.
With `O=C(/C=C/c1ccc(Cl)cc1)Nc1ccc(CN2CCOCC2)cc1` the Potency was “inactive”.
In the case of `CC(C)C[C@H](N)c1cn([C@@H](CCCCN)C(=O)N2CCNCC2)nn1`, the Potency is reported as “inactive”.
For `O=C(C(Br)=Cc1ccccc1)c1ccccc1`, the Potency was 7.94 µM (active).
In the case of `CC(NC(=O)Nc1cccc([N+](=O)[O-])c1)c1ccc2c(c1)OCO2` (stereo not drawn), the Potency is reported as “inactive”.
For `CCn1c(C)cc(C(=O)COC(=O)c2ccccc2[N+](=O)[O-])c1C`, the Potency was “inactive”.
With `O=C(c1cccc(Cl)c1)c1nn(-c2ccccc2)c(=O)cc1C(F)(F)F` the Potency was 35.5 µM (active).
In the case of `O=C(NCc1ccco1)c1ccc(-c2cccc(Cl)c2)o1`, the Potency is reported as “inactive”.
With `COc1ccc(NS(=O)(=O)c2ccc(C(=O)Nc3c(C)n(C)n(-c4ccccc4)c3=O)cc2)cc1` the Potency was “inactive”.
In the case of `O=C(N/N=C\c1cc(Br)ccc1O)c1ccc(S(=O)(=O)N2CCCCC2)cc1`, the Potency is reported as “inactive”.
In the case of `CCCC(=O)NC(c1ccc(C(C)C)cc1)c1ccc2cccnc2c1O` (stereo not drawn), the Potency is reported as “inactive”.
In the case of `Cc1ccc(C)c(OCCCC(=O)Nc2nccs2)c1`, the Potency is reported as “inactive”.
For `O=c1cc(C(F)(F)F)[nH]c2ccc(C(F)(F)F)cc12`, the Potency was “inactive”.
For `c1ccc(COc2ncnc3c2ncn3CCCN2CCN(Cc3cccc4ccccc34)CC2)cc1`, the Potency was 25.1 µM (active).
For `Cc1ccc(C)n1-c1ccc(C(=O)N2CCC(C(N)=O)CC2)cc1`, the Potency was “inactive”.
With `Cc1ccc(/C=C2/CNC/C(=C/c3ccc(C)cc3)C2=O)cc1` the Potency was 11.2 µM (active).
In the case of `Cc1cc(Cl)ccc1-c1cc2nc(NCCCN(C)C)n(C)c(=O)c2s1`, the Potency is reported as “inactive”.
For `CC(C)n1c(NCc2cc(Cl)ccc2O)nc2ccccc21`, the Potency was “inactive”.
In the case of `O=C(N/N=C/c1ccc(O)cc1O)c1ccncc1`, the Potency is reported as “inactive”.
In the case of `Nc1c(C(=O)NCCN2CCOCC2)c2nc3ccccc3nc2n1CCc1ccccc1F`, the Potency is reported as “inactive”.
For `CC[n+]1c(/C=C/c2c[nH]c3ccccc23)ccc2cc(C)ccc21`, the Potency was 15.8 µM (active).
For `CCn1c(-c2ccc(C)cc2)nn(CC(=O)NCCc2ccccc2)c1=S`, the Potency was “inactive”.
For `O=C(CC1NCCc2ccccc21)Nc1ccc(Cl)cc1` (stereo not drawn), the Potency was “inactive”.
For `C(=N\Nc1nc2ccccc2[nH]1)/c1cccc2nccnc12`, the Potency was “inactive”.
With `CCOC(=O)c1c(-c2ccccc2)oc2ccc(OCC(=O)NN)cc12` the Potency was “inactive”.
In the case of `CCc1cc2c(=O)c(-c3cnn(-c4ccccc4)c3)coc2c(CN2CCOCC2)c1O`, the Potency is reported as “inactive”.
With `Cn1c(/C=C/c2ccc(Cl)cc2)c([N+](=O)[O-])c(=O)n(C)c1=O` the Potency was 22.4 µM (active).
In the case of `Nc1ccn(C2OC(COP(=O)(O)O)C(O)C2O)c(=O)n1` (stereo not drawn), the Potency is reported as “inactive”.
In the case of `CC1CCCN(c2ncnc3c2cnn3-c2ccc(Cl)cc2)C1` (stereo not drawn), the Potency is reported as “inactive”.
For `Nc1nc(NCCCN2CCOCC2)nc(Nc2cccc(Cl)c2)c1[N+](=O)[O-]`, the Potency was “inactive”.
In the case of `COc1cc2c(cc1OC)C(C)N(C(=O)c1cc3c(s1)-c1ccccc1OC3)CC2` (stereo not drawn), the Potency is reported as “inactive”.
In the case of `O=C(NCC(=O)N1CC(O)CC1C(=O)N1CCCC1C(=O)OCc1ccccc1)OCc1ccccc1` (stereo not drawn), the Potency is reported as “inactive”.
With `CN(C)CCCN(C(=O)c1ccco1)c1nc2cc3c(cc2s1)OCO3` the Potency was “inactive”.
For `COc1cccc(NC(=O)/C=C/c2ccc(S(=O)(=O)N3CCOCC3)cc2)c1`, the Potency was “inactive”.
With `Cc1ccc(/C=C2\SC(=S)N(CCCC(=O)Nc3ccc(O)cc3)C2=O)cc1` the Potency was “inactive”.
In the case of `Nn1cnnc1N/N=C/c1cc(Br)cc(Br)c1O`, the Potency is reported as “inactive”.
In the case of `COc1ccc(C(=O)/C=C/c2ccc(OC3CSC3)cc2)cc1OC`, the Potency is reported as “inactive”.
In the case of `Cc1cc(C)c2nc(NNC(=O)c3ccc(S(=O)(=O)N4CC(C)CC(C)C4)cc3)sc2c1` (stereo not drawn), the Potency is reported as 11.2 µM (active).
In the case of `Cc1cc(C)cc(NC(=O)/C(C#N)=C/c2cn(CC(=O)NCc3ccco3)c3ccccc23)c1`, the Potency is reported as “inactive”.
For `Cc1cc(=O)[nH]c(N=N/C(=N/Nc2ccccc2C)c2ccccc2)n1`, the Potency was 12.6 µM (active).
In the case of `COc1cc2cc(C(=O)NC(C)c3cccc4ccccc34)c(N)nc2cc1OC` (stereo not drawn), the Potency is reported as “inactive”.
For `CC(NC1=CC(=O)c2cccnc2C1=O)C(O)c1ccccc1` (stereo not drawn), the Potency was 31.6 µM (active).
With `N#Cc1c(Oc2ccc3ccccc3c2)sc(C(=O)c2ccccc2)c1N` the Potency was “inactive”.
With `Cc1c(N=C2C=CC(=O)c3ccccc32)c(=O)n(-c2ccccc2)n1C` the Potency was 28.2 µM (active).
For `CN(C)c1ccc(C(=O)N/N=C/c2cc(Br)cc(Br)c2O)cc1`, the Potency was “inactive”.
In the case of `CCCC(=O)N1CCCC(c2cc(C(=O)Nc3ccccc3)no2)C1` (stereo not drawn), the Potency is reported as “inactive”.
With `Cc1cc(N/N=C/c2ccccc2[N+](=O)[O-])nc(-n2nc(C)cc2C)n1` the Potency was 12.6 µM (active).
In the case of `O=C(NNC(=O)c1csc(-c2cnccc2C(F)(F)F)n1)c1ccc(C(F)(F)F)cc1`, the Potency is reported as “inactive”.
For `CCC(=O)NC(c1ccc(C)cc1)c1cc([N+](=O)[O-])c2cccnc2c1O` (stereo not drawn), the Potency was 22.4 µM (active).
In the case of `CC1(C(=O)NCc2ccco2)CCN1C(=O)C1(c2ccccc2)CC1` (stereo not drawn), the Potency is reported as “inactive”.
In the case of `Cc1[nH]n(-c2ccccc2)c(=O)c1C=Nc1cccc2cccnc12`, the Potency is reported as “inactive”.
With `COc1ccc(Nc2oc(COc3ccccc3OC)nc2C#N)cc1` the Potency was “inactive”.
For `O=C(NC(=S)N1CCN(c2ccc(F)cc2)CC1)c1cccs1`, the Potency was “inactive”.
In the case of `O=C(Nc1cccc(Br)c1)Oc1cccc2cccnc12`, the Potency is reported as “inactive”.
For `CCc1ccc(NC(=O)C2CCN(S(=O)(=O)c3ccc4c(c3)CC(C)N4C(C)=O)CC2)cc1` (stereo not drawn), the Potency was “inactive”.
In the case of `Cc1cc(OCC(=O)Nc2ccc(Br)cc2)cc2c1C(=O)CC(C)(C)O2`, the Potency is reported as “inactive”.
In the case of `N#CCc1nc2ccccc2c(=O)[nH]1`, the Potency is reported as “inactive”.
For `COc1cccc(S(=O)(=O)NCc2ccc(C(=O)Nc3cccc(Cl)c3)cc2)c1`, the Potency was 20 µM (active).
In the case of `COc1cc(C#Cc2c(-c3cncn3C)n(C)c3ccc(-c4ccc(CN5CCOCC5)cc4)cc23)cc(OC)c1`, the Potency is reported as “inactive”.
For `Cc1c(C(=O)N2c3ccccc3Sc3ccccc32)cccc1[N+](=O)[O-]`, the Potency was “inactive”.
In the case of `O=C(Nc1cccc2ccccc12)OC1C=CS(=O)(=O)C1` (stereo not drawn), the Potency is reported as “inactive”.
For `Cc1ccc2nc(-c3ccccc3)nn2c1`, the Potency was “inactive”.
For `O=C(Nc1nc(-c2ccc(F)c(F)c2)cs1)Nc1ccc(F)cc1F`, the Potency was 2.82 µM (active).
In the case of `O=C1C(Cl)=C(N2CCC(C(=O)O)CC2)C(=O)c2ccccc21`, the Potency is reported as “inactive”.
In the case of `Nc1nc(NCCCN2CCOCC2)nc(Nc2ccccc2F)c1[N+](=O)[O-]`, the Potency is reported as “inactive”.
For `Cc1cc2sc3ccc(C#CC4(O)CCCCC4)cc3c(=O)c2cc1C`, the Potency was “inactive”.
With `COc1ccc(/C=N/Nc2cc(N3CCCC3)nc(N3CCCC3)n2)cc1` the Potency was 3.16 µM (active).
For `CSc1ncnc2c1ncn2CC(=O)C1CCC2C3CCC4=CC(=O)CCC4(C)C3CCC12C` (stereo not drawn), the Potency was 17.8 µM (active).
In the case of `CCOC(=O)c1c(C)sc2c1N(C(=O)CN(CC)CC)c1cc(Cl)ccc1S2`, the Potency is reported as 22.4 µM (active).
In the case of `CC1CC(C)CN(CCCNC(=O)c2cc3c(s2)-c2ccccc2OC3)C1` (stereo not drawn), the Potency is reported as “inactive”.
For `Cc1ccc2nc3cc([N+](=O)[O-])cc([N+](=O)[O-])c3cc2c1`, the Potency was 17.8 µM (active).
In the case of `Cc1ccc(-c2nc3ccc(Cl)cn3c2CC(C)(C)C)cc1`, the Potency is reported as “inactive”.
For `CCCNC(=O)c1ccc2c(=O)c(O)c(-c3ccc(F)cc3)[nH]c2c1`, the Potency was “inactive”.
For `Cc1c(N/N=C(\C#N)C(=O)c2ccccc2)c(=O)n(-c2ccccc2)n1C`, the Potency was 12.6 µM (active).
For `Cc1cc(C)n(CCC(=O)N/N=C/c2ccc(O)cc2O)n1`, the Potency was “inactive”.
With `CN(C)CCC(c1ccc(Br)cc1)c1ccccn1` (stereo not drawn) the Potency was “inactive”.
In the case of `CN(C)CCNc1ncnc2c1sc1nc(N3CCCC3)c3c(c12)CC(C)(C)OC3`, the Potency is reported as 25.1 µM (active).
In the case of `COc1cccc(/C=N/NC(=O)CC(C)O)c1OC/C=C/c1ccccc1` (stereo not drawn), the Potency is reported as “inactive”.
In the case of `COc1cc(CNCc2ccncc2)cc(Br)c1OCc1ccccc1F`, the Potency is reported as “inactive”.
With `O=C(N/N=C/c1cc(Br)cc(Br)c1O)c1cccc(N2CCCC2=O)c1` the Potency was “inactive”.
With `CC1(C)COCN1S(=O)(=O)c1ccc(C(=O)Nc2nnc(-c3ccc(Cl)s3)o2)cc1` the Potency was “inactive”.
With `CCOc1ccc(NC(=O)Nc2nnc(CC(=O)NCc3ccccc3)s2)cc1` the Potency was “inactive”.
With `Cc1onc(-c2c(F)cccc2Cl)c1C(=O)Nc1nnc(C(F)(F)F)s1` the Potency was “inactive”.
With `C=CCn1c(COc2ccccc2)nnc1SCC(=O)N/N=C/c1cc(Cl)ccc1O` the Potency was “inactive”.
In the case of `NC(=O)c1c(NC(=O)c2ccc(S(=O)(=O)N3CCOCC3)cc2)sc2c1CCCCC2`, the Potency is reported as “inactive”.
In the case of `O=C(N/N=C(\Cc1ncc[nH]1)c1ccccc1)c1cccnc1`, the Potency is reported as “inactive”.
With `COc1cccc(NC(=O)CSc2nc3ncc(Br)cc3[nH]2)c1` the Potency was “inactive”.
For `CC(=O)C(C(C)=O)c1c(Cl)c(O)c(O)c2c(C(=O)c3ccccc3)coc12`, the Potency was 12.6 µM (active).
In the case of `OC(c1ccccc1)(c1nc(-c2ccc3ccccc3c2)cs1)C(F)(F)F` (stereo not drawn), the Potency is reported as “inactive”.
With `CN(c1ccc(OCC(=O)N2CCN(c3ccc(F)cc3)CC2)cc1)S(=O)(=O)c1cccs1` the Potency was “inactive”.
